Assay results reported in ChEMBL document CHEMBL3988442, “University of Dundee, Small-Polar-MMV Screening Library” (2021).

Molecular target: AMP-activated protein kinase, AMPK (Homo sapiens) (UniProt P54646+O43741+P54619+Q9UGJ0+Q9Y478+Q13131+Q9UGI9)
Assay: AMP-dependent Kinase enzyme assay. An in vitro enzyme assay that detects ADP turnover that is directly proportional to AMPK activity. This uses naive AMPK that is activated during the assay with MK-8722
Assay type: functional
Set-up: scale not given: direction of the effect not stated beside the values
Conditions: 30 µM

Row | Compound | Percent Effect
1 | CSc1nccc(N2CCC3(CCCN(Cc4cccc(C)c4)C3)C2)n1 (stereo not given) | 5.62%
2 | Cn1cnnc1C1CCN(c2nc3ccccc3o2)CC1 | 1.68%
3 | Cc1ncsc1CCN(C)C(=O)CCc1nc2cccnc2n1C | -7.17%
4 | CC(C)c1nccn1CC1CCCN1Cc1nc2ccccc2n1C (stereo not given) | 4.02%
5 | Cc1cccc(C)c1Nc1noc2c1CN(C(=O)c1ccnn1C)CC2 | 9.88%
6 | O=C(NCC(O)c1cccc(F)c1)C1CCN(C(=O)C2CCC2)CC1 (stereo not given) | -3.62%
7 | CCn1cc(CN2CCC(c3ncc(Cl)cc3S(C)(=O)=O)CC2)c(C)n1 | 4.95%
8 | CNC(=O)c1sc(C(NC(=O)c2ccccc2)C2CC2)nc1C (stereo not given) | -1.61%
9 | CCOc1ccc2cc(C(=O)NCCC(=O)N(C)C)[nH]c2c1 | -3.77%
10 | Cc1c(NCCO)cccc1OC1CCCC1 | -6.27%
11 | CC(C)Cc1cc(CNC(=O)c2ccccc2C2CCNC2)no1 (stereo not given) | 3.3%
12 | Cc1nccn1CC1CCCN(C(=O)Cc2ccsc2)C1 (stereo not given) | 0.964%
13 | CCN(CC(=O)NC(C)(C)C)Cc1cccc2c1OCCO2 | -0.533%
14 | COc1ccc(Cl)cc1CN(CC(N)=O)C(C)C | -4.14%
15 | Cc1ccc2nc(CN3CCCCC3CCn3cccn3)cn2c1 (stereo not given) | 4.05%
16 | CN1CCOC(CNC(=O)CCCc2ccccc2)C1 (stereo not given) | -9.04%
17 | COC(=O)c1sc(C(NC(=O)c2ccccc2)C2CC2)nc1C (stereo not given) | -2.15%
18 | Nc1nccnc1C(=O)NC1CCCN(Cc2c(F)cccc2F)C1 (stereo not given) | 26.8%
19 | Cc1cc(C2CCCN(Cc3noc(Cc4ccccc4)n3)C2)n[nH]1 (stereo not given) | 35%
20 | Cn1nccc1-c1cncc(C2CCCN(S(C)(=O)=O)C2)n1 (stereo not given) | 22.7%
21 | COc1ncc(NCc2ccc(C#N)cc2)cc1C(N)=O | 2.92%
22 | Fc1ccc(C2CCCCN2Cc2cc(-c3ccccn3)no2)cc1 (stereo not given) | 7.03%

Row | Compound | Percent Effect
23 | CN(Cc1ccc(F)cc1F)Cc1cc2c(cc1Br)OCCO2 | -3.85%
24 | COC(=O)NCC(=O)N1CCC(c2cc3ccccc3[nH]2)CC1 | 6.03%
25 | Cc1cc(N2CCC(n3cc(CN4CCNCC4)nn3)CC2)ccn1 | -7.65%
26 | CC(C)c1noc(C(C)N2CCN(Cc3nc4ccccc4[nH]3)CC2)n1 (stereo not given) | -0.358%
27 | CN(Cc1cc(Br)c2c(c1)OCO2)Cc1cscn1 | -9.1%
28 | CC1(C)CC(CN2CCC3(CCC(=O)N(CCO)C3)CC2)CCO1 (stereo not given) | -1.98%
29 | O=C(Nc1ccc(-c2csnn2)cc1)NC(CCO)C1CC1 (stereo not given) | 12.3%
30 | COc1coc(CN2CCCC3(CCC(=O)N(CC4CC4)C3)C2)cc1=O (stereo not given) | 8.74%
31 | CC(CNC(=O)CCn1cncn1)N1CCc2ccccc21 (stereo not given) | 6.66%
32 | CSCc1noc(-c2ccc(C)c(N3CCNC3=O)c2)n1 | 13.8%
33 | COC(=O)C1CCN(C(=O)Cn2ccc(-c3ccccc3)n2)CC1 | -5.77%
34 | COCCCC1CCCCN1Cc1cn2cc(C)ccc2n1 (stereo not given) | 7.53%
35 | Cn1nc(C(=O)NCc2ccc(OC3CCCCC3)nc2)ccc1=O | 8.07%
36 | CC(Cc1cccc(F)c1)C(=O)NS(=O)(=O)c1ccc(F)cc1 (stereo not given) | 0.261%
37 | O=C(Nc1ccccc1OCCc1ccccn1)N1CC[C@@H](O)C1 | 8.55%
38 | CCN(C)S(=O)(=O)N1CCC(C(O)c2ccc(Cl)cc2)CC1 (stereo not given) | 1.46%
39 | CCN(C)C(=O)c1cccc(S(=O)(=O)NCCc2nc(C)cc(=O)[nH]2)c1 | -5.87%
40 | O=C1CCCCCN1Cc1cccc(OC(F)F)c1 | 3.82%
41 | CCc1nnc(CS(=O)(=O)c2ccc(C)cc2)n1C | 6.29%
42 | CC(C)n1cc(CN(Cc2ccsc2)CC2CCCO2)cn1 (stereo not given) | 5.12%
43 | CCC1(CC)CC(=O)N(CC(O)c2cccc(Br)c2)C1=O (stereo not given) | 17.2%
44 | Cc1nc(CCN(C)C(=O)CN2CCCCCC2)no1 | 1.14%

Row | Compound | Percent Effect
45 | CN(C)c1nc(N)nc(CN2CCC(c3nc4ccccc4o3)CC2)n1 | -11.3%
46 | O=C(NCCc1cccnc1)c1ccc2nccn2c1 | 0.0619%
47 | Cc1cc(N2CCC3(CCCN(CCO)C3=O)C2)nc2cc(Cl)ccc12 (stereo not given) | 10%
48 | Cc1ccc(S(C)(=O)=O)cc1NCC(=O)NCCC1=CCCCC1 | 0.0953%
49 | CN(C(=O)c1ccccn1)c1nnc(C2CCOC2)s1 (stereo not given) | 9.22%
50 | Cn1cc(CN(C(=O)c2ccc3ncsc3c2)C2CC2)cn1 | 10.2%
51 | COc1ccc(NC(=O)Cc2c(C)nn(C)c2C)cc1F | 1.16%
52 | Cc1ccccc1C(=O)NC[C@@H]1CCN(C(=O)c2cccn2C)C[C@H]1O | -3.19%
53 | Cc1nc(CN(C)S(=O)(=O)c2ccccc2Br)no1 | 6.12%
54 | CS(=O)(=O)N1CC[C@]2(O)CCN(c3ccnc(N)n3)C[C@@H]2C1 | -13.7%
55 | CC(c1ncc(-c2ccccc2)o1)N1CCN(C(=O)N(C)C)CC1 (stereo not given) | -7.85%
56 | c1nc(N2CCCC2)cnc1C1CCNCC1 | 11.5%
57 | CC(C)c1nn(C)c(Cl)c1CNCC(=O)N1CCN(C)CC1 | -14.6%
58 | OC[C@@H]1CCCN1Cc1cn(C2CCN(C3CCCC3)CC2)nn1 | -1.95%
59 | Cc1ccc(-n2ncc3c2CCCC3N)cc1C (stereo not given) | 16.9%
60 | O=C(NCCc1ccccn1)N1CCOC(c2ccccc2Cl)C1 (stereo not given) | -1.2%
61 | CN(CCc1ccccn1)C(=O)Cn1cc(-c2ccccc2)nn1 | -0.117%
62 | CC(c1ncc(-c2ccccc2)o1)N1CCN(C(=O)C(C)(C)C)CC1 (stereo not given) | 12.7%
63 | Cc1cccc(C)c1Nc1noc2c1CN(C(=O)c1cn(C)cn1)CC2 | 17.2%
64 | Cc1cc(-c2cnc(N3CCC(O)CC3)nc2C(C)C)on1 | 20.1%
65 | Cc1csc(C(C)(C)NCC(=O)N(C)Cc2ccc(C)o2)n1 | -7.36%
